Sampled rows, rich in hits. Any-hit rate of the full collection: about 4.1%.
ssDAF-12 act: activates DAF-12 receptor from parasite S. stercoralis. HEK293 ssDAF-12/GRIP1 lit1-tk-luc reporter, luminescence; % of 3 µM dafachronic acid response. activation, % at 6.8 µM. 370,000 tested, 1% active. AID 652126;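 active = activation above the mean over all tested compounds plus 3 SD, cut at about 0.9% in these data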
DAX1 inh-1: DAX1 (NR0B1) inhibition, primary screen. inhibition, % at 6.8 µM. 370,000 tested, 1.1% active. HEK293T StAR-luciferase reporter, SF-1/DAX-1 repression relief;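 active = inhibition above the mean over all tested compounds plus 3 SD, cut at about 3.6% in these data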;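 note: higher inhibition means more luminescence from relief of DAX-1 repression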
hgDAF12 agonist: agonists of H. glycines DAF-12 nuclear receptor | HEK293 GAL4-hgDAF12 UAS-luciferase reporter, agonist luminescence; normalized to butyrate control | activation, % at 6.8 µM | 370,000 tested, 1.8% active;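 active = activation above a cutoff set at the mean of all screened compounds plus 3 SD, cut at about 10% in these data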
DAX1 inh-2: NR0B1 (DAX1) inhibition. HEK293 Gal4-DAX1 luciferase reporter, luminescence. inhibition, % at 6.75 µM. 340,000 tested, 0.99% active;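 active = inhibition above the mean over all tested compounds plus 3 SD, cut at about 4.2% in these data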;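 note: inhibition shows as a rise in luminescence from relieved DAX1 repression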
Target sequence (P51843 207-470 limits assumed): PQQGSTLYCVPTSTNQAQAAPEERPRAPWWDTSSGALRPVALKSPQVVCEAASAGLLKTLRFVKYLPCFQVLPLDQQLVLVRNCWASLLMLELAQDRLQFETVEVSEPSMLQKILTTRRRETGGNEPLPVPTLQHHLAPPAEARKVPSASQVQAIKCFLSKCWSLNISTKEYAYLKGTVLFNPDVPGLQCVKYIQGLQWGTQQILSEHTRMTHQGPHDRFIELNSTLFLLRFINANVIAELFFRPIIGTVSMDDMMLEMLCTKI
hcDAF-12 act: activates DAF-12 receptor from parasite H. contortus. 370,000 tested, 1.4% active. HEK293 hcDAF-12 lit1-tk-luc reporter, luminescence; 0% DMSO, 100% Δ7-dafachronic acid. activation, % at 6.8 µM. AID 652067;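 active = activation above the mean of all tested compounds plus 3 SD, cut at about 5.5% in these data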
Of the large screens only hits and unclear results are named; the others gave an inactive call.

CCOC(=O)/C=C/c1ccc2oc3ccccc3c(=O)c2c1	ssDAF-12 act 2.0
O=C(COc1ccc(Br)cc1Br)NC(=O)NC1CCCC1	DAX1 inh-1 4.0
CCOc1ccc2nc(N3C(=O)/C(=C/c4ccccc4)NC3=S)sc2c1	DAX1 inh-2 5.1
C[C@H]1[C@@H](OC(=O)Nc2ccccc2F)CC[C@@]23CCCN2C(=O)CCC[C@@H]13	none (no result: DAX1 inh-1, DAX1 inh-2)
O=C(c1ccc2c(c1)C(=O)NC2=O)c1ccc2c(c1)C(=O)NC2=O	none (no result: DAX1 inh-2)
CC(N)C(=O)NC(C(=O)NC(C)C(=O)Nc1cccc2ccccc12)C(C)C (centres undefined)	none (no result: DAX1 inh-2)
CCCn1nnc(NC(=O)c2ccc3ccccc3c2)n1	hgDAF12 agonist 11
COc1ccc2c(c1)CCc1c(C(=O)N3CCCCCC3)noc1-2	DAX1 inh-1 3.8
O=C(NCc1ccccc1Cl)C1CCCN(c2ncccn2)C1 (centres undefined)	none (no result: DAX1 inh-2)
Cc1cc2nc(-c3ccc(SCC(=O)Nc4nccs4)nc3)[nH]c2cc1C	none
COc1ccc(CCN(Cc2cccs2)S(=O)(=O)c2ccc(F)cc2)cc1OC	none (no result: DAX1 inh-2)
Cc1cccc(NC(=S)Nc2ccccn2)c1	ssDAF-12 act 1.0, DAX1 inh-2 5.3
CN(N=Nc1ccc([N+](=O)[O-])cc1)c1ccccc1	ssDAF-12 act 6.2
C[C@H]1C2CC(OC(=O)Nc3ccc(C(F)(F)F)cc3)C(C2)[C@H]2CCCCN21 (some centres undefined)	none (no result: DAX1 inh-2)
CCOC(=O)c1nnsc1Nc1ccc(C)c(C)c1	DAX1 inh-2 4.3
O=C(CC1CCCC1)N[C@H](C(=O)N1CCC[C@H]1C(=O)NCCc1ccccc1Cl)c1ccccc1	none (no result: DAX1 inh-2)
O=C(Nc1cccc2ccccc12)N1CCCN(c2c(Cl)cncc2Cl)CC1	none
O=C(Nc1nc2c(F)c(F)c(F)cc2s1)c1ccco1	none
Cc1ccc(-n2nc(C)c(=O)c(-c3ccccc3)c2NC(=O)c2cccs2)cc1	DAX1 inh-2 5.5
CCCc1cc(=O)oc2cc(OCC(=O)Nc3ccccn3)ccc12	DAX1 inh-1 4.0
COc1ccc(OCCOC(=O)c2cc(S(=O)(=O)N3CCOCC3)c(Cl)cc2Cl)cc1	none
CC(C)(C)Nc1nc(Cl)nc(Nc2ccccc2)n1	hgDAF12 agonist 11
Cc1ccnn1CC(=O)N/N=C/c1c[nH]c2ccccc12	none
CC(=O)N1CCN(c2nnc(-c3ccc(C)cc3)c3ccccc23)CC1	ssDAF-12 act 1.1
CCc1ccc(/C=C2\SC(=S)N(CCCC(=O)Nc3ccc(C(=O)O)cc3)C2=O)cc1	hcDAF-12 act 6.0
Cc1ccc(-c2nc3ccccc3nc2-c2ccccc2)cc1	none
O=C(NCCCN1CCc2ccccc2C1)C1CCN(S(=O)(=O)N2CCC3(CC2)OCCO3)CC1	none
CCOC(=O)c1sc(NC(=O)c2cccnc2)nc1C	hcDAF-12 act 5.9
O=C(c1cc2ncccn2n1)N1CCc2c([nH]c3ccccc23)C1c1ccccc1F (centres undefined)	none
Cn1c2ccccc2c2cc(C(=O)O)ccc21	hcDAF-12 act 5.9
CCCCc1nc2cc(C(=O)NC(C)c3cnn(C)c3)ccc2o1 (centres undefined)	DAX1 inh-1 3.8
Cc1ccc(Nc2nnc(-c3ccccc3N)o2)cc1C	hgDAF12 agonist 11, DAX1 inh-2 6.5
O=C(Nn1cnnc1)c1ccc(Cl)c(Cl)c1	DAX1 inh-2 6.2
O=c1c2cc3cc(Cl)ccc3nc2ncn1Cc1ccc(Oc2ccccc2)cc1	hcDAF-12 act 5.9 (no result: DAX1 inh-2)
CC1CCN(c2c(NCc3ccc(C(=O)N4c5ccccc5CC4C)cc3)c(=O)c2=O)CC1 (centres undefined)	ssDAF-12 act 1.1
S=C(c1ccccc1)N1CCSCC1	none
Cc1ccc(NC(=O)c2nnn(-c3ccc4c(c3)OCCO4)c2N)cc1	none
N/C(=N\c1nc2ccccc2o1)NC(=O)/C=C/c1ccccc1	none
N/C(=N\OC(=O)Cc1cccc2ccccc12)c1ccccn1	hcDAF-12 act 5.8
CCOC(=O)N/N=C\C=C\c1ccc2c(c1)OCO2	DAX1 inh-2 5.2
CC(C)n1nnnc1C1(C)CCSCC(=O)N1Cc1cccc(C(F)(F)F)c1 (centres undefined)	none (no result: DAX1 inh-2)
CCOC(=O)c1sc(-c2ccc(Br)cc2)cc1N	hgDAF12 agonist 11
Cc1ccc(-c2nnc(N3CCOCC3)c3ccccc23)cc1S(N)(=O)=O	none
COc1ccccc1CNC(=O)c1ccc2nc(C)c(N(C)Cc3ccc(NC(C)=O)cc3)n2c1	none (no result: DAX1 inh-2)
O=C(N[C@H](C(=O)N1CCC[C@H]1C(=O)NCCc1ccccc1Cl)c1ccccc1)c1ccc(Cl)c(Cl)c1	none (no result: DAX1 inh-2)
Cc1ccc(S(=O)(=O)N2[C@@H](Cc3ccccc3)CO[C@H]2CC(=O)c2cccs2)cc1	DAX1 inh-1 4.0 (no result: DAX1 inh-2)
COc1ccccc1NC(=O)COc1ccccc1	none
N/C(=N\OC(=O)c1cc(Br)ccc1Cl)c1cccnc1	none
COC(=O)[C@]12C[C@H](CC(=O)NCCCCc3ccccc3)C(=O)N(Cc3ccco3)C1=C[C@H](COCc1ccccc1)O[C@@H]2C	none (no result: DAX1 inh-2)
CN(C)c1ccc(Nc2nc(N)c3ccccc3n2)cc1	hgDAF12 agonist 10.5
COc1ccc(Cn2nnc(C(=O)Nc3ccc4c(c3)OCCO4)c2N)cc1Br	none
Cc1ccc(-c2nc3c(Cl)cc(Cl)cc3c(=O)n2O)cc1	hcDAF-12 act 6.0
COC(=O)[C@]12C[C@H](CC(=O)N3CCN(C(=O)C4CC4)CC3)C(=O)N(CCC3=CCCCC3)C1=C[C@H](COCc1ccccc1)O[C@@H]2C	none (no result: DAX1 inh-2)
Cc1ccc(C(=O)Nc2ccccc2OC(F)F)cc1	hgDAF12 agonist 11
COc1ccc(C(=O)OCCN(C)C2CN(Cc3cn(Cc4ccccc4Cl)nn3)S(=O)(=O)C2)cc1OC (centres undefined)	none (no result: DAX1 inh-2)
COC(=O)C1=C(C)N(C)C(=NCc2ccccc2C(F)(F)F)NC1c1ccc(Cl)cc1 (centres undefined)	none (no result: DAX1 inh-2)
Fc1ccc(OCc2nc3ccccc3s2)cc1	ssDAF-12 act 1.1, hgDAF12 agonist 11.3, hcDAF-12 act 6.2
CC(=O)Nc1ccc(-c2cc(N)n(-c3ccccc3)n2)cc1	DAX1 inh-1 3.9, hgDAF12 agonist 11
O=C(CC(=O)Nc1ccccc1)Nc1ccccc1	DAX1 inh-2 4.3
O=C(Nc1ccc2ccccc2c1)c1cccc([N+](=O)[O-])c1	hgDAF12 agonist 12
COc1ccc(S[C@]2(C(=O)N3CCN(C(C)=O)CC3)CC(=O)N(C(=O)c3ccccc3)[C@@H]2c2ccc(OC)cc2)cc1	none (no result: DAX1 inh-2)
CCn1cc(C(=O)N2CCN(c3ccccc3OC)CC2)c2cc(OC)c(OC)cc2c1=O	DAX1 inh-2 4.4
Cn1c(/C(C#N)=C(\O)c2ccc(Br)s2)nc2ccccc21	ssDAF-12 act 1.0
O=C(NC1CC1)c1ccc(F)cc1Cl	ssDAF-12 act 1.0
Cc1ccccc1-c1cnc(C(O)c2ccc(Cl)cc2)[nH]1 (centres undefined)	none (no result: DAX1 inh-2)
O=C(NCCc1ccccc1)OCc1cn(-c2ccc(Cl)cc2)nn1	none (no result: DAX1 inh-2)
CCOC(=O)c1c(Nc2ccc(OC)cc2)n[nH]c1C	DAX1 inh-1 4.3 (no result: DAX1 inh-2)
